# The whole screen tested about 65,000 compounds, of which about 2,100 (3.2%) showed an effect of 50% or more. The median lay at about -52%. For the sample, strong results were picked, then their nearest neighbours and some compounds at random.
# Test system: Plasmodium falciparum
# Assay: Screen against P. falciparum Asexual Blood Stage (ABS), at 5uM
# Format: functional, Dd2
# Conditions: tested at 5 uM
row,Compound,INHIBITION [%]
1,COc1cccc(CC(C)NC(=O)NCc2ccn(C)c2)c1 (stereo unspecified),-91.8
2,CCN1CCN(C(=O)c2cn(Cc3ccccc3)c3ncccc23)CC1,20.5
3,CN(Cc1ncc(C(C)(C)C)o1)CC1CCCN1c1cccnn1 (stereo unspecified),80.7
4,CC(C)(C)C(=O)NS(=O)(=O)c1ccc(C#N)c(C(F)(F)F)c1,-87.2
5,CCC(CC)CN1CCC2(CCCN(c3ncccn3)C2)C1 (stereo unspecified),62.6
6,O=C(NCc1cc2n(n1)CCCNC2)C1(c2ccccc2)CCCCC1,73.7
7,Cc1cc(C(F)(F)F)nc(N2CCN3CCCC3C2)n1 (stereo unspecified),-144
8,CCN(CCc1ccccc1)Cn1nc(C)c2c(C)onc2c1=O,-13.3
9,Cc1ccc(C2(CN(C)Cc3sccc3C)CCNCC2)nc1,77.4
10,CCc1ccc(CN(C)c2ccc(-c3nc(COC)no3)cn2)nc1,78.4
11,CCc1[nH]c2c(CNc3cc(C)nc(NC)n3)cc(C)cc2c1C,85.1
12,CN(C)CCN(C)C[C@H]1CN2CC[C@H]1C[C@@H]2CNC(=O)Nc1ccsc1,-49.3
13,O=C(c1nn(-c2ccccc2F)cc1O)N1CCC2(CC1)OCCO2,-12.3
14,OCC1CCCCN1c1ccc(-c2nc(-c3ccccc3F)no2)cn1 (stereo unspecified),75.5
15,O=C1OCCC1N1CCN(C(=O)Cc2ccccc2Cl)CC1 (stereo unspecified),-47.5
16,CC1CCCCN1C(=O)c1coc(COc2cccc3cnccc23)n1 (stereo unspecified),86.5
17,CN(C)C(=O)CN1CC[C@H]2[C@H]1CCN2c1ncccn1,-109
18,Cc1c(C2SCC(=O)Nc3c2cnn3C(C)(C)C)cnn1C (stereo unspecified),-41.3
19,O=C(N[C@@H]1CN[C@H]2CCCO[C@H]21)c1cccnc1,-128
20,CS(=O)(=O)CCCNC1(c2cccc(Cl)c2)CCCC1,76
21,Cc1cccc(S(=O)(=O)NCC(C)N2CCN(C)CC2)c1Cl (stereo unspecified),81.5
22,COc1ccc(C(=O)C2CCCN(Cc3ccncc3)C2)c(OC)c1 (stereo unspecified),-17.9
23,O=C(C[C@@H]1COC[C@H]2CN(Cc3cccnc3)C[C@@H]12)NCC1CC1,-71.5
24,c1cc(CN2C[C@@H]3OCCN(CC4CCCO4)[C@@H]3C2)ccn1 (stereo partly specified),-111
25,Cc1ccc(CN2CCC3(CC2)CCN(Cc2ccco2)CC3)cc1,91.7
26,CN1C(=O)CC2(CCNCC2)c2ccccc21,2.59

row,Compound,INHIBITION [%]
1,CCN1CCCN(S(=O)(=O)c2cc3ccccc3o2)CC1,84.3
2,CCN(CC)C(=O)C1CCC2(CCNCC2)O1 (stereo unspecified),-55.8
3,Clc1ccc(COCC2CCN(Cc3ccccn3)CC2)cc1,90.7
4,CC(C)CN1C(=O)C2(CCCC2)NC1c1cccnc1 (stereo unspecified),-8.76
5,Cc1noc(C)c1CN1C(=O)[C@@H]2CC[C@H]1CN(Cc1cscn1)C2,-41.1
6,Cc1ccc(C(=O)N2CC[C@H]3[C@H]2CCN3CC2CCOCC2)cn1,-131
7,CN1CCN(c2ccnc3c(F)cc(Br)cc23)CC1,0.83
8,O=C1[C@H]2CN(Cc3ccoc3)C[C@H]2CN1Cc1ccncc1,-110
9,Nc1cnc(-c2cccc3c2CCNC3)cn1,-39.4
10,O=C(c1ccc(-n2cccn2)nc1)N1CCC(c2ccc(O)cc2)CC1,75.1
11,CN1C(Cn2cccn2)C[C@@H]2CN(Cc3ccccn3)CC[C@@H]21 (stereo partly specified),41.6
12,CN(CCc1ccccc1)Cc1c(C2CC2)[nH]c2ncccc12,-22.1
13,C[C@@H]1CN(Cc2cccnc2)C[C@]1(C)O,-61.6
14,CC(C)N(C)Cc1cncc2c1CCN(Cc1ccoc1)C2,-19.3
15,Cc1nc(=O)c(CC(=O)N2C[C@H]3CC[C@@H](C2)N(CC2CCC2)C3)c[nH]1,-30
16,c1ccc(Sc2ccc3c(c2)OCO3)c(CNC2=NCCN2)c1,83.7
17,COc1ccc(C[C@H]2CNCC[C@@H]2OCC2CC2)cc1,82.2
18,CCNC(=O)[C@@H]1CN(Cc2ccccc2)C[C@H]1C(=O)c1ccc(F)cc1,-30.5
19,Cc1nc(=O)c(CC(=O)N2C[C@H]3CC[C@@H](C2)N(CC2CCC2)C3)c(C)[nH]1,-89.5
20,CC(C)CN1CCC2(CC1)C(=O)Nc1ccc(C(=O)NC(C)C)cc12,-39.5
21,CCCN1CCN(C(=O)c2cnc(C)nc2)[C@H]2CS(=O)(=O)C[C@H]21,-183
22,Fc1ccccc1-c1cccc(C2CCCN(C3CCOCC3)C2)n1 (stereo unspecified),82.3
23,CCS(=O)(=O)NC[C@]12COC[C@H]1CN(Cc1cccnc1)C2,-97.3
24,Cc1nn(-c2ncccn2)c2c1C(c1cnn(C)c1)SCC(=O)N2 (stereo unspecified),-15
25,CC(C)CN1C[C@@H]2C[C@H](C(=O)Nc3cccnc3)[C@H](C1)O2,-48.5
26,COc1ccc(C(C)NCc2ccsc2)cc1Cn1cccn1 (stereo unspecified),73.1

row,Compound,INHIBITION [%]
1,CC(C)c1noc(CN(Cc2cccnc2)C2CN3CCC2CC3)n1 (stereo unspecified),-90.3
2,NC1(c2nc(C(F)(F)F)cc(=O)[nH]2)CCCCC1,4.74
3,O=C1NC[C@H]2CN(Cc3nccs3)CCN12,-41.7
4,Cc1ccc(CNC2CC3(CCN(CCO)CC3)c3ccccc32)s1 (stereo unspecified),85.4
5,CO[C@@H]1CCN(S(=O)(=O)c2cccnc2)[C@@H]2CN(CC3CC3)C[C@@H]21,-23.6
6,Cc1cnn(CC2CCN(CC(O)c3ccccc3Cl)CC2)c1 (stereo unspecified),78
7,COC[C@H](C)Nc1cc(C)c2ccc(SC)cc2n1,75.5
8,CCN1CCc2[nH]cnc2C12CCN(c1ccc(Cl)cn1)CC2,42.9
9,O=C(c1cc2ccccc2[nH]c1=O)N1CCC2(CCCNC2)C1 (stereo unspecified),-49.9
10,CC(C)(C)n1ncc2c1NC(=O)CSC2c1ccsc1 (stereo unspecified),-82.3
11,Cc1ccc(CN2CCO[C@@H]3[C@@H](OCc4cccnc4)CC[C@@H]32)o1,-89.9
12,Cc1cccc(CN2CCCC23CCNC3)n1 (stereo unspecified),15.6
13,COCCN1CCN(c2cccc(C)n2)Cc2ccc(C)nc21,-14.7
14,CC(Cn1cccn1)NCC(=O)NCCc1cccs1 (stereo unspecified),-8.14
15,COc1ccnc(CN2CCCC(CCc3ccc(F)cc3)C2)c1OC (stereo unspecified),88.9
16,O=c1c2ccccc2cnn1Cc1cncn1C1CC1,-100
17,COc1ccc(-c2ccccc2CCN)c(OC)c1OC,81.8
18,Cc1sc2c(C3CCCN(C)C3)nc(C)n2c1C (stereo unspecified),42.7
19,CCCc1nc(N2CCCC3(CCNC3)C2)c2cnn(C)c2n1 (stereo unspecified),-53.5
20,O=C(c1[nH]nc(C2CC2)c1Cl)N1CCN(S(=O)(=O)c2ccccc2)CC1,75.8
21,Cc1nc(NCC23CCCN2CCC3)cc(C2CCCNC2)n1 (stereo unspecified),-54.3
22,CC(C)n1cc(C(=O)NC2CN3CCC2CC3)c2ccccc21 (stereo unspecified),-24.9
23,Cc1sc2nc(CCN)nc(N3CC(N4CCCCC4)C3)c2c1C,81.6
24,CC(=O)Nc1cccc(-c2ccccc2CCN)c1,-108
25,O=C1[C@@H]2CCN(CC3CC3)C[C@@H]2OCCN1c1cccnc1,-73.4
26,Cc1nc(C)c(CC(=O)N2CCN(CC(C)C)CC2)c(=O)[nH]1,-137

row,Compound,INHIBITION [%]
1,c1cc(CN2C[C@@H]3COC[C@]3(COCC3CC3)C2)ccn1,-11.9
2,O=C(c1c[nH]c2ncccc12)N(Cc1ccco1)C1CCCC1,87
3,Cn1ccnc1CN1CCN2C[C@H](Oc3cncnc3)C[C@H]2C1,-70.4
4,Cc1ccc(C)c(N2CCN(CC3(O)CCNC3)CC2)c1 (stereo unspecified),85.9
5,CCc1noc(CN2CCOC3(CCCC3)C2)n1,-159
6,Cn1cc(CN2CCN3C[C@H](Oc4cccnc4)C[C@H]3C2)cn1,-50.7
7,COc1ccc(CCN)cc1-c1ccc(C(N)=O)cc1,10.7
8,Cc1noc(C)c1CN(C)C(=O)C1CCCCN1CC(C)C (stereo unspecified),21.5
9,O=C(Nc1ccccc1)[C@H]1CN2CC[C@H]1C[C@@H]2Cn1cc(CCO)nn1,-52.4
10,Cc1cc(C(=O)NCC(=O)N2CCOCC2)nn1C(C)(C)C,-113
11,CCC1CN(CC(=O)NCCN2CCCCC2)c2ccccc2S1 (stereo unspecified),72.3
12,COC(=O)NCC1CCC2(CCNCC2)O1 (stereo unspecified),-44.6
13,CCO[C@@H]1CC[C@H]2[C@H]1OCCN2Cc1ccoc1,-43.3
14,CC(Cn1cccn1)NCc1csc(-c2cccs2)n1 (stereo unspecified),-268
15,c1c[nH]c2nc(C3CCCNC3)nc-2c1 (stereo unspecified),-172
16,COC(=O)C(CO)NC(=O)c1cn(Cc2ccccc2F)nn1 (stereo unspecified),-19.2
17,Cc1cccc(CN2CC[C@H]3OCC[C@@]3(C(=O)N3CCCO3)C2)n1,-77.9
18,Cc1c(F)cccc1S(=O)(=O)NC(C)(C)CN,80.9
19,COCCN1CCO[C@@H]2CN(Cc3ccccn3)C[C@@H]2C1,-86.9
20,CC(C)=CCN1C[C@@H]2CC[C@H]1CN(C(=O)Cc1c(C)[nH]c(C)nc1=O)C2,-28.2
21,CCCN(Cc1cccnc1)C1CC(C)(C)NC(C)(C)C1,77.6
22,CC[C@@H]1N(Cc2ccncc2)CCC[C@]12CCC(=O)N2CCOC,-38
23,c1ccc(N2CC[C@@H]3CN(Cc4ccncc4)CCO[C@@H]3C2)cc1,-57.3

# From ChEMBL document CHEMBL4513216, “Probing the Open Global Health Chemical Diversity Library for Multistage-Active Starting Points for Next-Generation Antimalarials” (ACS Infect Dis, 2020)
